# Rows were chosen to be rich in hits. Some 5.7% of all compounds tested hit in one or more screens of this group.
# HepG2 viability = qHTS for Inhibitors of TGF-b: Cytotox Counterscreen; HepG2 CAGA-GFP viability, ATP luminescence, 18 h; Potency, µM (top dose mostly 46.1 µM), without a hit: at the top dose activity change, negative = cytotoxicity, usual class: cytotoxic; 410,000 tested, 0.76% active; AID 588856, 2011; note: potency is the fitted concentration of half-maximal effect
#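 CellTiter-Glo luminescence gave cytotoxicity after 18 hours at 37 degrees C. The cells were HepG2 CAGA-GFP in 1% FBS DMEM, stimulated with 500 pg/mL TGF-beta after compound addition. %Activity was normalised to no-cell wells (complete cell-killing) and DMSO (no toxicity), and curves were fitted and classified.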
# IL1B secr inh = qHTS for Inhibitors of Inflammasome Signaling: IL-1-beta AlphaLISA Primary Screen; AID 743279, 2014; 360,000 tested, 4.7% active; activity change, % at 57.5 µM; THP-1 LPS/ATP IL-1B secretion, AlphaLISA, 16 h; hits give low values; in the data active = activity change below about -50%; inconclusive = mostly about -30% to -49%; note: % is set by controls: 0 for no effect and ±100 for the full control effect
#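 Secreted IL-1B measured by AlphaLISA bead assay after 16 h compound exposure of THP-1 cells; compounds (final up to 57.5 uM) added 1 h before LPS (250 ng/mL) and ATP (1.25 mM) stimulation; lower signal means less secretion.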
# ATXN viability = Viability Counterscreen for Primary qHTS for Inhibitors of ATXN expression. S2 cells (HEK-293 line with an ATXN2-luciferase reporter) viability, CellTiter-Fluor protease fluorescence, 24 h. 400,000 tested, 0.49% active. AID 651635, 2014. Potency, µM (highest dose often 56.7 µM), most hits filed as cytotoxic; note: potency is the fitted concentration of half-maximal effect; nearly all actives have a fitted effect of over 40% in size
# TGFb inhibitor = qHTS for Inhibitors of TGF-b; HepG2 CAGA-GFP TGF-b/SMAD3 reporter, GFP fluorescence, 18 h; TGF-beta stimulated, 500 pg/mL final; Potency, µM (highest dose often 46.1 µM), for the others: at the top dose activity, negative = inhibition, usual class: inhibitors; 410,000 tested, 1.2% active; AID 588855, 2011; note: potency is the fitted concentration of half-maximal effect; % is set by controls: 0 for no effect and ±100 for the full control effect; nearly all actives have a fitted effect of over 65% in size
#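 HEPG2 CAGA-GFP cells (1000/well, DMEM with 1% FBS) were pre-incubated 2 h at 37 degrees C, given compound by pin tool, then stimulated with TGF-beta at 500 pg/mL final for 18 h before per-cell GFP fluorescence imaging.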
# ATXN2 expr inh = Primary qHTS for Inhibitors of ATXN expression; HEK-293 ATXN2-luciferase reporter, luminescence, 24 h; Potency, µM (highest dose often 57 µM), for inactives: at the highest dose activity change, negative = inhibition, most hits filed as inhibitors; 360,000 tested, 0.72% active; AID 1745845, 2022; note: potency is the fitted concentration of half-maximal effect; % is set by controls: 0 for no effect and ±100 for the full control effect; nearly all actives have a fitted effect of over 55% in size
#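 qHTS (up to 57 uM final) was run with 24 h compound exposure of reporter cells at 37 °C. Each well was multiplexed: SteadyGlo luminescence measured ATXN2-luciferase expression after a fluorogenic Gly-Phe-AFC viability readout (25 uM final).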
# Active calls of the source: *; i = inactive; ? = inconclusive; nt = no result given; [ ] = remark or other dose. Unless noted, calls come from the whole dose curve; as a rule, active = well fitted curve in the direction sought with a large enough effect; inconclusive = small, poorly fitted or top-dose-only effect, or another doubt; inactive = no such curve, though single readings can be large; an effect the other way counts as inactive or inconclusive.
SMILES,HepG2 viability,IL1B secr inh,ATXN viability,TGFb inhibitor,ATXN2 expr inh
O=C(NC(c1ccc(-c2ccccc2)cc1)c1cnccn1)C1CCN(CCCOc2ccccc2)CC1 (centres undefined),-97%,-21,32µM*,?,?
COc1ccc(NS(=O)(=O)c2cccc(NC(=O)NC3CCCCC3)c2)cc1,-19%,-69*,i,-8%,-24%
CCOc1cc(C)c(-c2onc(C(F)(F)F)c2-c2csc(C)n2)c(O)c1,-92%,-55*,?,?,?
COc1ccc(-c2cc3nc(C)cc(N4CCN(C(=O)c5ccco5)CC4)n3n2)cc1,-24%,-29,i,-15%,-15%
COc1cccc(C(=O)OCC(=O)NC(=O)NC2CCCC2)c1O,19%,28,i,4%,-32%
COc1ccc(C(=O)C2CCCN(Cc3cccn3-c3ccccn3)C2)cc1F (centres undefined),-36%,-52*,i,2%,-29%
Cc1ccc(-c2c[n+](CC(=O)Nc3ccccc3C)c3n2CCC3)cc1,0%,-53*,i,-2%,-15%
CCCCCn1c(=O)c2ccccc2n2c(CCl)nnc12,-46%,-100*,i,?,?
COc1ccc(CNC/C=C/c2ccccc2)cc1,-7%,-14,i,10%,nt
Oc1ccc(C[C@@H]2CNC(=S)N2CCCCC2CCCCC2)cc1,-107%,-3,?,13µM*,-10%
OCCN1CCN(C2Cc3cc(Cl)ccc3Sc3ccc(Cl)cc32)CC1 (centres undefined) (tested in a mixture with another compound),10µM*,-98*,?,?,?
CC(C)(C)Nc1nc(Cl)nc(Nc2ccccc2)n1,-2%,-65*,i,0%,40%
COc1cc2c(cc1OC)[C@H](Cc1ccc(O)cc1)NCC2,-26%,-104*,?,?,-25%
CCN(CC)CCn1c(SCC(=O)Nc2cccc(OC)c2)nc2c(sc3ccccc32)c1=O,-20%,-79*,?,34%,?
COc1cccc(Nc2ccc(C(=O)O)cc2[N+](=O)[O-])c1,-4%,6,i,11%,-7%
Cc1sc(NC(=O)C2CCCCC2C(=O)O)c(C(N)=O)c1-c1ccc(C(C)(C)C)cc1 (centres undefined),-19%,15,i,-14%,42%
O=C(O)c1cccc(COc2ccc3c(c2)CCC3)c1,-13%,14,i,-1%,?
Cc1ccc(C2c3[nH]c4ccccc4c3CCN2C(=O)Nc2ccc(C)c(C)c2)cc1 (centres undefined),-16%,nt,nt,23%,nt
Cn1ccnc1Sc1cc(NCCCO)c([N+](=O)[O-])c2nonc12,-26%,-101*,?,?,?
O=C(CCCN1C(=O)/C(=C/c2ccccc2)SC1=S)N1CCOCC1,-22%,-96*,i,-10%,1%
Cc1ccc2nc(Cl)c(/C=C/C(=O)c3ccco3)cc2c1,-28%,-17,i,13µM*,15%
COC(=O)CSc1ccc(C#N)c(SCC(=O)OC)c1,-6%,-105*,i,-2%,7%
CC1=C(C(=O)OCc2ccc3c(c2)OCO3)C(c2ccccc2OCc2ccccc2)NC(=O)N1 (centres undefined),-3%,-50*,i,-25%,?
O=C(c1ccc2c(c1)OCO2)N(Cc1cc2ccc(F)cc2nc1N1CCC(O)CC1)CC1CCCO1 (centres undefined),nt,nt,i,nt,nt
O=C(C[n+]1ccccc1Br)c1ccc(-c2ccccc2)cc1,-26%,nt,nt,?,nt
SMILES,HepG2 viability,IL1B secr inh,ATXN viability,TGFb inhibitor,ATXN2 expr inh
O=C(O)c1ccc(-c2ccc(OS(=O)(=O)c3ccccc3F)cc2)cc1,-23%,-16,i,8%,28%
Cc1ccccc1-c1ccc(/C=C2/SC(N3CCOCC3)=NC2=O)o1,-44%,-76*,nt,20%,-1%
COc1cccc(/C=N/NC(=O)CSc2nnc(C)n2-c2ccccc2)c1O,-28%,94,?,-8%,?
O=[N+]([O-])c1c(NCCCO)cc(SCc2ccco2)c2nonc12,-55%,-97*,nt,11µM*,0%
Cc1ccc2[nH]cc(C(=O)NCc3cccs3)c(=O)c2c1,-2%,-71*,i,-1%,-13%
COc1cc(NS(=O)(=O)c2ccc(NC(=S)NC(=O)c3sc4cc(F)ccc4c3Cl)cc2)nc(OC)n1,5%,-50*,i,-3%,3%
Cc1c(Cl)cccc1-n1nc(C)c2c(C)cc(=O)n(CC(=O)N3CCCc4ccccc43)c21,-31%,nt,?,-17%,?
CCCNc1nc2ccccc2c(=O)[nH]1,-4%,-69*,i,3%,0%
Oc1ccc(NC(=S)N=Nc2c(O)[nH]c3ccc(Br)cc23)cc1,22µM*,-64*,?,?,?
CS(=O)(=O)c1nc(S(=O)(=O)c2ccc(Cl)cc2)c(N2CCC(O)CC2)s1,-3%,-58*,i,-5%,nt
CNc1cc(C)c(C#N)c2nc3ccccc3n12,-4%,-10,nt,1%,-29%
COC(=O)Nc1ccc(SCC(=O)c2ccccc2)cc1,0%,-12,i,1%,17%
Cc1ccc(C)c(Cn2c(=O)n(CCCC(=O)NCc3ccc4c(c3)OCO4)c(=O)c3sccc32)c1,-25%,nt,nt,-29%,nt
O=c1[nH]c(=S)[nH]c2n[nH]nc12,-12%,nt,nt,-1%,nt
CCCC(=O)O[C@]1(C(=O)CC)CC[C@H]2[C@@H]3CCC4=CC(=O)CC[C@]4(C)[C@H]3[C@@H](O)C[C@@]21C,nt,nt,i,nt,-18%
CCOC(=O)C(C(C)=O)c1c(Br)c(O)c(O)c2c(C(=O)c3ccc(C)cc3)coc12 (centres undefined),-41%,-27,?,10µM*,14µM*
COC(=O)/C(=C\c1cc(OC)c(OC)c(OC)c1)c1nc2ccccc2[nH]1,-19%,-99*,i,1%,-5%
Cc1ccc(CN2CCc3nc(N4CCN(C)CC4)ncc3C2)s1,-36%,nt,i,0%,6%
CCc1ccc(NC(=O)CC2C(=O)N(c3ccc(Cl)cc3)C(=O)N2C2CCCC2)cc1 (centres undefined),-39%,nt,nt,?,nt
Brc1cccc[n+]1Cc1ccccc1C[n+]1ccccc1Br,-19%,nt,nt,35%,nt
O=C(CNC(=O)c1cccc(F)c1)N/N=C/c1cc(Br)ccc1OC(=O)/C=C/c1ccco1,-26%,191,i,?,28µM*
